The target of this experiment is Peroxisome proliferator-activated receptor gamma (Homo sapiens) (UniProt P37231). The experiment in a line: PPARg partial agonist activation, primary screen, cell-based, luciferase reporter, luminescence (AID 504452).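 Further: Cos-1 cells carrying PPARgamma and a response element luciferase reporter.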 Conditions: at 5 µM, stronger effect = higher value; activation (% of full agonist control): measured here: relative to full agonist control. For orientation: A reporter such as luciferase makes a cellular process visible.

Calls of active or inactive are those of the source. No stated cut-off is given here; in the data, active means activation above about 85%; inactive means the rest.

Peroxisome proliferator-activated receptor gamma (Homo sapiens), sequence (P37231 whole entry, looked up): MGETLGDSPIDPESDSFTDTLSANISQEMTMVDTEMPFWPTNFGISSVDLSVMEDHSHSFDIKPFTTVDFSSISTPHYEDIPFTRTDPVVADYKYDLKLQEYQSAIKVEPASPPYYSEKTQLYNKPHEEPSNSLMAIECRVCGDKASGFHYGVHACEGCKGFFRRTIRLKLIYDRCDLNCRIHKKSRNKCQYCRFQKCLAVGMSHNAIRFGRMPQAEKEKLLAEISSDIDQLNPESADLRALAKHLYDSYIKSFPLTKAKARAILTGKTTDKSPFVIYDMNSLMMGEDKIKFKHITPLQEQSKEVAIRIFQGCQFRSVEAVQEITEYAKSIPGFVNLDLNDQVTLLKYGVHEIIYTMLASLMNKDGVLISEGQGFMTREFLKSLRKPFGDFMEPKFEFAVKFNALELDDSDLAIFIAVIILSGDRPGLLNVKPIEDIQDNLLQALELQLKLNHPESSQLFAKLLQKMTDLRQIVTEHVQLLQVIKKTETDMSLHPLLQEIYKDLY

For `Cc1cc(N2C(=O)C(O)=C(C(=O)c3cccs3)C2c2cccc(Br)c2)no1` (centres undefined), the activation (% of full agonist control) is 45.7% and the activation (% of partial agonist control) is 101% (active).
In the same order, the values of `COc1cc(CN2CCN(c3cccc(C)c3C)CC2)cc([N+](=O)[O-])c1O` are 33.7% and 74.7% (inactive).
As for `Cc1cc(C(=O)CN2C(=O)C(=O)N(Cc3ccccc3)C2=O)c(C)n1-c1ccc2c(c1)OCCO2`, the activation (% of full agonist control) amounted to 40.4% and the activation (% of partial agonist control) is 89.5% (active).
For `O=C(CN1c2cccc3cccc(c23)S1(=O)=O)N1CCN(c2ccc(F)cc2)CC1`, in that order: 34.1% and 75.5% (inactive).
`O=C(CSc1nc(=O)n(CCCN2CCOCC2)c2c1CCC2)Nc1cccc(F)c1`: the activation (% of full agonist control) was found to be 40.3% and the activation (% of partial agonist control) is 89.3% (active).
Consider `O=C(COc1ccc([N+](=O)[O-])cc1)Nc1cccc(C(=O)Nc2ccccc2C(=O)O)c1`, for which the activation (% of full agonist control) turned out to be 27.7% and the activation (% of partial agonist control) was 61.3% (inactive).
In the case of `O=C(O)COc1ccccc1/C=C1\SC(=S)N(NC(=O)c2ccccc2O)C1=O`, the activation (% of full agonist control) worked out at 41.4% and the activation (% of partial agonist control) is 91.7% (active).
`O=C(Nc1cc(Cl)ccc1O)c1cc2n(n1)C(C(F)(F)F)CC(c1ccc3c(c1)OCO3)N2` (centres undefined): the activation (% of full agonist control) worked out at 35% and the activation (% of partial agonist control) is 77.5% (inactive).
In the same order, the values of `Cc1nc2c(sc(=S)n2Cc2ccco2)c(=O)n1CC(=O)Nc1cc(F)ccc1F` are 32.4% and 71.8% (inactive).
Regarding `COc1ccc(C=NNS(=O)(=O)c2ccc(F)cc2)cc1COc1cc(F)ccc1[N+](=O)[O-]`, the activation (% of full agonist control) came out at 42.9% and the activation (% of partial agonist control) is 95% (active).
For `Nc1ccccc1SC1CC(=O)N(c2ccc3c(c2)OCO3)C1=O` (centres undefined), in that order: 34.5% and 76.4% (inactive).
Regarding `Cc1cccc(N2CCN(C(=O)c3cccc(N4C(=O)C5CC=CC(C)C5C4=O)c3)CC2)c1C` (centres undefined), the activation (% of full agonist control) is 16.4% and the activation (% of partial agonist control) was 36.3% (inactive).
For `O=C1C2CCCN2c2ccc(S(=O)(=O)N3CCOCC3)cc2N1Cc1cccc(C(F)(F)F)c1` (centres undefined), in that order: 32.4% and 71.8% (inactive).
In the case of `CC(=O)Nc1cccc(-n2c(=O)n(Cc3ccccc3)c(=O)c3[nH]cnc32)c1`, the activation (% of full agonist control) was determined as 36.6% and the activation (% of partial agonist control) was 81.1% (inactive).
With `c1ccc(CCN2CN(CCCN3CCOCC3)c3nc4ccccc4n3C2)cc1`, the activation (% of full agonist control) is 24.6% and the activation (% of partial agonist control) is 54.4% (inactive).
For `COC(=O)c1sc(N2C(=O)C(=O)/C(=C(/O)c3ccc(C)cc3)C2c2ccco2)nc1C` (centres undefined), in that order: 37.7% and 83.5% (inactive).
With `O=S(=O)(NCC(c1ccco1)N1CCc2ccccc2C1)c1ccc(F)cc1` (centres undefined), the activation (% of full agonist control) was 29.9% and the activation (% of partial agonist control) is 66.1% (inactive).
Take `COc1cccc(NS(=O)(=O)c2ccc3c(c2)C2C=CCC2C(c2ccc(C(=O)O)cc2)N3)c1` (centres undefined): the activation (% of full agonist control) turned out to be 32.7% and the activation (% of partial agonist control) was 72.4% (inactive).
`Cc1cc(N2C(=O)C(O)=C(C(=O)c3ccco3)C2c2cccc(Cl)c2)no1` (centres undefined): the activation (% of full agonist control) was determined as 25.2% and the activation (% of partial agonist control) was 55.9% (inactive).
For the compound `Cc1ccc(CN2C(=O)N/C(=C\c3cccn3-c3cccc(C(=O)O)c3)C2=O)cc1`, the activation (% of full agonist control) stood at 36.9% and the activation (% of partial agonist control) is 81.8% (inactive).
On to `O=C(CNC(=O)c1nc[nH]c1C(=O)N1CCc2ccccc2C1)OCc1ccccc1`, for which the activation (% of full agonist control) came to 40.3% and the activation (% of partial agonist control) is 89.3% (active).
As for `O=C(c1nc2ccccn2c1CN1CCCC(O)C1)N1CCN(C2CCCCC2)CC1` (centres undefined), the activation (% of full agonist control) stood at 46.4% and the activation (% of partial agonist control) was 103% (active).
Regarding `Cc1ccc(C)c(/C(O)=C2/C(=O)C(=O)N(CCN3CCOCC3)C2c2ccc(C)o2)c1` (centres undefined), the activation (% of full agonist control) turned out to be 9.22% and the activation (% of partial agonist control) was 20.4% (inactive).
Take `CCn1cnc2c1c(=O)n(Cc1cccc([N+](=O)[O-])c1)c(=O)n2Cc1ccccc1`: the activation (% of full agonist control) amounted to 64.1% and the activation (% of partial agonist control) is 142% (active).
Regarding `N#C/C(=C\c1ccc(OCCN2CCOCC2)cc1)C(=O)Nc1ccc(S(N)(=O)=O)cc1`, the activation (% of full agonist control) amounted to 36.8% and the activation (% of partial agonist control) is 81.4% (inactive).
Take `COc1ccc(N2C(=O)C(=O)/C(=C(/O)c3ccc(C)cc3)C2c2cccnc2)cc1` (centres undefined): the activation (% of full agonist control) worked out at 28.8% and the activation (% of partial agonist control) is 63.8% (inactive).
As for `COc1ccc(N2CCN(C3CC(=O)N(Cc4ccc(N5CCCC5=O)cc4)C3=O)CC2)cc1` (centres undefined), the activation (% of full agonist control) came to 27.6% and the activation (% of partial agonist control) is 61.2% (inactive).
In the case of `O=C(c1cccc(S(=O)(=O)Nc2ccccc2Cl)c1)N1CCN(c2ccccc2O)CC1`, the activation (% of full agonist control) is 28.5% and the activation (% of partial agonist control) is 63.2% (inactive).
For `C=CCSc1nnc(N2C(=O)C(O)=C(C(=O)c3ccco3)C2c2ccc(F)cc2)s1` (centres undefined), in that order: 30.5% and 67.6% (inactive).
As for `O=C1CC(N2CCN(Cc3ccc4c(c3)OCO4)CC2)C(=O)N1Cc1ccc(N2CCCC2=O)cc1` (centres undefined), the activation (% of full agonist control) amounted to 41.4% and the activation (% of partial agonist control) was 91.6% (active).
As to `O=C(c1cc2n(n1)C(C(F)(F)F)CC(c1ccco1)N2)N1CCc2ccccc2C1` (centres undefined), the activation (% of full agonist control) was found to be 37.2% and the activation (% of partial agonist control) was 82.3% (inactive).
For `CCOc1cc(N2CCOCC2)c(OCC)cc1NC(=O)c1oc2ccccc2c1C`, the activation (% of full agonist control) worked out at 29.4% and the activation (% of partial agonist control) is 65.1% (inactive).
As for `COc1ccccc1N1C(=O)C2C(c3ccccc3F)NN(C(=O)c3ccc(C)cc3)C2C1=O` (centres undefined), the activation (% of full agonist control) amounted to 26.8% and the activation (% of partial agonist control) is 59.4% (inactive).
As to `COc1ccc(O)c(C(=O)c2cc(C#N)c(=O)n(CC3CCCO3)c2)c1` (centres undefined), the activation (% of full agonist control) stood at 38.1% and the activation (% of partial agonist control) is 84.3% (inactive).
For `Cc1c(CNCCC2=CCCCC2)c(C(=O)O)c(C)n1Cc1ccccc1`, in that order: 10% and 22.2% (inactive).
In the same order, the values of `CC(=O)N/C(=C\c1ccc2c(c1)OCO2)C(=O)NC(C(=O)O)c1ccccc1` (centres undefined) are 27.7% and 61.4% (inactive).
On to `O=C(c1cccc(N2C(=O)C3C4C=CC(C4)C3C2=O)c1)N1CCN(c2ccccc2Cl)CC1` (centres undefined), for which the activation (% of full agonist control) was determined as 41.1% and the activation (% of partial agonist control) is 91% (active).

The values are drawn from PubChem BioAssay AID504452 (The Scripps Research Institute Molecular Screening Center, 2011).
